# Measurements reported in PubChem BioAssay AID1159580 (chemical genetic matrix, 2015).
# Several values for one entry are separate records, joined by “and”; a condition that tells them apart may be missing. Equal entries are not always repeated. The whole screen tested about 5,500 compounds, of which about 2,000 (36%) were called active. Inconclusive results (about 18%) are left out. The list shows a part of the results. A number with no mark means an inactive call. Rule as the data show it: active = normalized growth mostly below about 0.91 (no sharp cut-off); inconclusive = no clear call, values can overlap the other calls; inactive = mostly above about 0.92.
# Assay: chemical genetic growth profiling, strain panel (AID 1159580);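 also: tested at 20 µM; growth read once vehicle control cultures reached saturation at 30 °C; 1 = growth at the plate median or of vehicle wells; lower values mean less growth of the strain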
# Conditions: growth OD
smiles,measurement,setting,value
C=CCc1ccc(OC(=O)c2ccccc2)c(OC)c1,normalized growth,"S. cerevisiae deletion strains, locus YBR021W, strain FUR4, active compounds read low",1
same,normalized growth,"S. cerevisiae deletion strains, locus YBR229C, strain ROT2, active compounds read low",0.99
same,normalized growth,"S. cerevisiae deletion strains, locus YCL029C, strain bik1, active compounds read low",0.973
same,normalized growth,"S. cerevisiae deletion strains, locus YDL035C, strain GPR1, active compounds read low",0.916
same,normalized growth,"S. cerevisiae deletion strains, locus YDL074C, strain BRE1, active compounds read low",0.923
same,normalized growth,"S. cerevisiae deletion strains, locus YDL101C, strain DUN1, active compounds read low",0.974
same,normalized growth,"S. cerevisiae deletion strains, locus YDL134C, strain PPH21, active compounds read low",0.95
same,normalized growth,"S. cerevisiae deletion strains, locus YDL185W, strain tfp1, active compounds read low",0.998
same,normalized growth,"S. cerevisiae deletion strains, locus YDL192W, strain arf1, active compounds read low",0.928
same,normalized growth,"S. cerevisiae deletion strains, locus YDR101C, strain arx1, active compounds read low",0.919
same,normalized growth,"S. cerevisiae deletion strains, locus YDR150W, strain NUM1, active compounds read low",0.997
same,normalized growth,"S. cerevisiae deletion strains, locus YDR162C, strain NBP2, active compounds read low",0.947
same,normalized growth,"S. cerevisiae deletion strains, locus YDR318W, strain mcm21, active compounds read low",0.939
same,normalized growth,"S. cerevisiae deletion strains, locus YDR388W, active compounds read low",0.979
same,normalized growth,"S. cerevisiae deletion strains, locus YDR502C, strain sam2, active compounds read low",0.944
same,normalized growth,"S. cerevisiae deletion strains, locus YER110C, active compounds read low",1.03
same,normalized growth,"S. cerevisiae deletion strains, locus YER155C, strain BEM2, active compounds read low",0.969
same,normalized growth,"S. cerevisiae deletion strains, locus YER167W, strain BCK2, active compounds read low",0.939
same,normalized growth,"S. cerevisiae deletion strains, locus YGL078C, strain dbp3, active compounds read low",0.956
same,normalized growth,"S. cerevisiae deletion strains, locus YGL086W, strain mad1, active compounds read low",0.933
same,normalized growth,"S. cerevisiae deletion strains, locus YGL248W, strain PDE1, active compounds read low",0.971
same,normalized growth,"S. cerevisiae deletion strains, locus YGR078C, strain PAC10, active compounds read low",0.974
same,normalized growth,"S. cerevisiae deletion strains, locus YGR135W, strain pre9, active compounds read low",0.965
same,normalized growth,"S. cerevisiae deletion strains, locus YGR252W, strain gcn5, active compounds read low",0.993
same,normalized growth,"S. cerevisiae deletion strains, locus YHR030C, strain SLT2, active compounds read low",1 and 0.914
same,normalized growth,"S. cerevisiae deletion strains, locus YHR079C, strain IRE1 (second series), active compounds read low",0.988
same,normalized growth,"S. cerevisiae deletion strains, locus YHR079C, strain IRE1, active compounds read low",0.931
same,normalized growth,"S. cerevisiae deletion strains, locus YHR094C, strain hxt1, active compounds read low",0.988
same,normalized growth,"S. cerevisiae deletion strains, locus YHR129C, strain ARP1, active compounds read low",0.985
same,normalized growth,"S. cerevisiae deletion strains, locus YHR200W, strain rpn10, active compounds read low",0.952
same,normalized growth,"S. cerevisiae deletion strains, locus YIL066C, strain RNR3, active compounds read low",0.973
same,normalized growth,"S. cerevisiae deletion strains, locus YIL073C, strain SPO22, active compounds read low",1.08
same,normalized growth,"S. cerevisiae deletion strains, locus YIL125W, strain kgd1, active compounds read low",0.966
same,normalized growth,"S. cerevisiae deletion strains, locus YIR030C, strain dcg1, active compounds read low",0.983
same,normalized growth,"S. cerevisiae deletion strains, locus YJL095W, strain BCK1, active compounds read low",0.918 and 0.973
same,normalized growth,"S. cerevisiae deletion strains, locus YJL134W, strain LCB3, active compounds read low",1
same,normalized growth,"S. cerevisiae deletion strains, locus YJL168C, strain set2, active compounds read low",1
same,normalized growth,"S. cerevisiae deletion strains, locus YJL187C, strain SWE1 (second series), active compounds read low",0.954
same,normalized growth,"S. cerevisiae deletion strains, locus YJR043C, strain POL32, active compounds read low",0.936
same,normalized growth,"S. cerevisiae deletion strains, locus YJR066W, strain TOR1, active compounds read low",0.954
same,normalized growth,"S. cerevisiae deletion strains, locus YKL009W, strain mrt4, active compounds read low",0.925
same,normalized growth,"S. cerevisiae deletion strains, locus YKL068W, active compounds read low",0.979
same,normalized growth,"S. cerevisiae deletion strains, locus YKL085W, strain MDH1 (second series), active compounds read low",0.981
same,normalized growth,"S. cerevisiae deletion strains, locus YKL085W, strain MDH1, active compounds read low",0.981
same,normalized growth,"S. cerevisiae deletion strains, locus YKR001C, strain vps1, active compounds read low",0.908
same,normalized growth,"S. cerevisiae deletion strains, locus YLR039C, strain RIC1, active compounds read low",0.958
same,normalized growth,"S. cerevisiae deletion strains, locus YLR058C, strain SHM2, active compounds read low",0.952
same,normalized growth,"S. cerevisiae deletion strains, locus YLR102C, strain apc9, active compounds read low",0.996
same,normalized growth,"S. cerevisiae deletion strains, locus YLR113W, strain HOG1, active compounds read low",0.841 (active)
same,normalized growth,"S. cerevisiae deletion strains, locus YLR268W, strain sec22, active compounds read low",0.965
same,normalized growth,"S. cerevisiae deletion strains, locus YLR330W, strain CHS5, active compounds read low",0.983
same,normalized growth,"S. cerevisiae deletion strains, locus YLR371W, strain rom2, active compounds read low",0.985
same,normalized growth,"S. cerevisiae deletion strains, locus YLR418C, strain cdc73, active compounds read low",0.935
same,normalized growth,"S. cerevisiae deletion strains, locus YML016C, strain PPZ1, active compounds read low",1
same,normalized growth,"S. cerevisiae deletion strains, locus YML032C, strain rad52, active compounds read low",0.926
same,normalized growth,"S. cerevisiae deletion strains, locus YML124C, strain tub3, active compounds read low",0.977
same,normalized growth,"S. cerevisiae deletion strains, locus YMR078C, strain ctf18, active compounds read low",0.978
same,normalized growth,"S. cerevisiae deletion strains, locus YMR223W, strain ubp8, active compounds read low",0.967
same,normalized growth,"S. cerevisiae deletion strains, locus YMR263W, strain SAP30, active compounds read low",0.998
same,normalized growth,"S. cerevisiae deletion strains, locus YMR307W, strain GAS1, active compounds read low",1.2
same,normalized growth,"S. cerevisiae deletion strains, locus YNL067W, strain RPL9B, active compounds read low",0.969
same,normalized growth,"S. cerevisiae deletion strains, locus YNL128W, strain TEP1, active compounds read low",0.992
same,normalized growth,"S. cerevisiae deletion strains, locus YNL153C, strain GIM3, active compounds read low",1.02
same,normalized growth,"S. cerevisiae deletion strains, locus YNL183C, strain NPR1, active compounds read low",0.933
same,normalized growth,"S. cerevisiae deletion strains, locus YNL233W, strain BNI4, active compounds read low",0.979
same,normalized growth,"S. cerevisiae deletion strains, locus YNL250W, strain rad50, active compounds read low",1.03
same,normalized growth,"S. cerevisiae deletion strains, locus YNL271C, strain bni1, active compounds read low",0.994
same,normalized growth,"S. cerevisiae deletion strains, locus YNL298W, strain CLA4, active compounds read low",0.95
same,normalized growth,"S. cerevisiae deletion strains, locus YNL307C, strain MCK1, active compounds read low",0.961
same,normalized growth,"S. cerevisiae deletion strains, locus YNR052C, strain pop2, active compounds read low",0.998
same,normalized growth,"S. cerevisiae deletion strains, locus YOL006C, strain TOP1, active compounds read low",0.779
same,normalized growth,"S. cerevisiae deletion strains, locus YOL012C, strain htz1",1.51
same,normalized growth,"S. cerevisiae deletion strains, locus YOL147C, strain pex11, active compounds read low",0.964
same,normalized growth,"S. cerevisiae deletion strains, locus YOR061W, strain CKA2, active compounds read low",0.986
same,normalized growth,"S. cerevisiae deletion strains, locus YOR069W, strain VPS5, active compounds read low",0.994
same,normalized growth,"S. cerevisiae deletion strains, locus YOR136W, strain idh2, active compounds read low",0.977
same,normalized growth,"S. cerevisiae deletion strains, locus YOR144C, strain elg1, active compounds read low",0.981
same,normalized growth,"S. cerevisiae deletion strains, locus YOR184W, strain ser1, active compounds read low",0.571 (active)
same,normalized growth,"S. cerevisiae deletion strains, locus YOR231W, strain MKK1, active compounds read low",0.915
same,normalized growth,"S. cerevisiae deletion strains, locus YOR316C, strain cot1, active compounds read low",0.985
same,normalized growth,"S. cerevisiae deletion strains, locus YPL256C, strain CLN2, active compounds read low",0.925
same,normalized growth,"S. cerevisiae deletion strains, locus YPR119W, strain clb2, active compounds read low",0.971
same,normalized growth,"S. cerevisiae deletion strains, locus YPR141C, strain kar3, active compounds read low",0.991
same,normalized growth,"S. cerevisiae deletion strains, locus YPR163C, strain tif3, active compounds read low",0.943
same,normalized growth,"S. cerevisiae deletion strains, locus YPR167C, strain met16, active compounds read low",0.943
same,normalized growth,"S. cerevisiae deletion strains, strain wtn01, active compounds read low",0.906
same,normalized growth,"S. cerevisiae strains, strain wild type, active compounds read low",0.93
